Rows were chosen to be rich in hits. Some 6.1% of all compounds tested hit in one or more screens of this group.
DUSP1 inh – MKP-1 phosphatase inhibitors, primary screen, biochemical, in vitro; Dual specificity protein phosphatase 1 (Homo sapiens), P28562; recombinant MKP-1, OMFP hydrolysis fluorescence; inhibition, %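 (compounds tested at a single concentration somewhere between 10 and 100 µM)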; 65,000 compounds, 0.15% hits;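 active = inhibition above about 50%, limit read from the data; inconclusive = inhibition over screen mean plus 3 SD, below that limit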
MMP-13 inhibitor – human MMP13 inhibitors, primary screen, biochemical, FRET peptide cleavage; inhibition, % at 4 µM; MMP-13 fTHP FRET cleavage, Mca fluorescence; 65,000 compounds, 0.07% hits; Collagenase 3 (Homo sapiens), P45452;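 active = inhibition above the mean of compound-free control plate wells plus 3 SD, cut at about 14% in these data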
Hsp90 block – tumor Hsp90 inhibitors, primary screen, cell lysate, fluorescence polarization, NCI-N417 lysate; Heat shock protein HSP 90-alpha (Homo sapiens), P07900; Cy3B-geldanamycin FP displacement; inhibition, % at 30 µM; 64,000 compounds, 0.35% hits;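 active = inhibition above 50%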
M1 agonist – M1 muscarinic receptor agonists, primary screen, CHO-M1 cells, Fluo-4 calcium, agonist mode; B-score at 10 µM; 64,000 compounds, 3% hits; AID 626, 2007; Fluo-4 calcium fluorescence; active compounds read high;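 active = fluorescence rise, raw or as B-score row- and column-corrected plate score, outside the 99.7% band of its plate's samples, either direction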
M1 antag – antagonists of rat M1 muscarinic receptor | CHO-M1 cells, Fluo-4 calcium, ACh EC80 antagonist mode; active compounds read low | B-score at 10 µM | 64,000 compounds, 3.4% hits;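 active = calcium fluorescence response, raw or row-and-column corrected B-score, differing from the plate sample mean either way at a set confidence level, mostly lower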
Cdc25B block – inhibitors of Cdc25B phosphatase catalytic domain, primary screen, biochemical, OMFP fluorescence | AID 368, 2006 | 65,000 compounds, 0.1% hits | inhibition, %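 (compounds tested at 10 µM final in the well)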 | M-phase inducer phosphatase 2 (Homo sapiens), P30305 | recombinant Cdc25B, OMFP fluorescence Ex485/Em525; in the data active = inhibition above about 50%
M1 ag confirm – rat M1 muscarinic receptor agonists, confirmation, CHO-M1 cells, Fluo-4 calcium, duplicate retest | shares compounds with M1 agonist | Fluo-4 calcium fluorescence, agonist mode; actives lie on both sides | fluorescence change (max-min) at 10 µM | 1,700 compounds, 19% hits;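 active = fluorescence change differs from the solvent-only DMSO control mean at a set confidence level in both duplicate runs; inconclusive = differs from solvent-only control mean in just one of two runs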;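 also: an EC20 dose of acetylcholine follows compound addition during the same imaging run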
M4 ag counter – agonist activity at rat M4 receptor, confirmation, counter-screen for M1 allosteric modulator project, cell-based, agonist mode | shares compounds with M1 agonist | CHO M4/Gqi5 cells, Fluo-4 calcium fluorescence; actives lie on both sides | fluorescence change (max-min) at 10 µM | 1,700 compounds, 9% hits;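 active = fluorescence change differing from the plate's solvent-only control wells at 99.7% confidence in both duplicates, whether higher or lower; inconclusive = differs from solvent controls in only one of two duplicates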
Target sequence (P08485 whole entry, looked up): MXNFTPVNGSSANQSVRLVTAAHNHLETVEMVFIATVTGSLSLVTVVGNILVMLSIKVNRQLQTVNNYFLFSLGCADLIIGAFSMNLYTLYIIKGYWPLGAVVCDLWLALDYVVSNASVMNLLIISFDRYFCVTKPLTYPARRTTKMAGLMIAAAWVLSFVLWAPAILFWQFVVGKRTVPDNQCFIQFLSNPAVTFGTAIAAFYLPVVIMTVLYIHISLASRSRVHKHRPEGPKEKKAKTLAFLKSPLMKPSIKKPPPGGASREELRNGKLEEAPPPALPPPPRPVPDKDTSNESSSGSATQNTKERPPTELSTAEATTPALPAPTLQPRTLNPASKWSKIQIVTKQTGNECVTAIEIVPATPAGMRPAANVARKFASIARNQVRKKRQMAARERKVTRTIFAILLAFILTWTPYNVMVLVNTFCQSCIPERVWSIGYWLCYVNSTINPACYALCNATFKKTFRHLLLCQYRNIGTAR
Each line names hits and unclear results; the compound was inactive in the other large screens (follow-up assays come after a bar, where shown).

Oc1ccc2[nH]cnc2c1CN1CCCCC1	none
COc1ccccc1N1CCN(C(=O)c2ccc(NC(C)=O)cc2)CC1	none
COc1ccccc1Oc1ccc(S(=O)(=O)NCc2ccccn2)cc1	M1 agonist 12 | M1 ag confirm inconclusive | M4 ag counter inconclusive
Cc1csc2nc(=O)c3ccccc3n12	none
CSc1nc2[nH]c3c(c2c2ncnn12)CCCC3	M1 agonist 8.1 | M1 ag confirm inconclusive | M4 ag counter inactive
OCCN1CCOCCN(CCO)CCOCC1	none
CCOc1ccc(OCC)c(NC(=O)CSc2nc3cccnc3n2C)c1	none
COc1ccc(OC)c(Nc2cc(C(=O)NCCCN3CCOCC3)c3ccccc3n2)c1	M1 agonist 7.5 | M1 ag confirm -26 | M4 ag counter -79
O=C(CCC(=O)N1CCc2ccccc21)N1CCc2ccccc21	none
O=C(Cn1nnc(-c2cccc(C(F)(F)F)c2)n1)NC1CCCC1	none
COc1ccc(CNC(=O)C(C#N)c2nc3ccccc3nc2N2CCCC2)cc1 (configuration not stated)	M1 agonist 165, M1 antag -6.9 | M1 ag confirm 373 | M4 ag counter 562
CCN(CC)CCN1C(=O)c2ccccc2NC1c1cccc(F)c1 (configuration not stated)	none
CCN(CC)CCN1C(=O)C(=O)/C(=C(/O)c2ccc(F)cc2)C1c1ccncc1 (configuration not stated)	none
CCc1nc2ccccc2n1CC(=O)N1CCN(S(=O)(=O)c2cccc(C(F)(F)F)c2)CC1	M1 agonist 4.6 | M1 ag confirm inactive | M4 ag counter inactive
CC(C)OC(=O)c1cn(-c2ccccc2)nc1-c1ccco1	M1 agonist 4.4 | M1 ag confirm inactive | M4 ag counter inactive
COc1ccc(C2C(C(=O)NC(C)C)c3ccccc3C(=O)N2C)cc1OC (configuration not stated)	M1 agonist 3.4 (no result: Hsp90 block) | M1 ag confirm inactive | M4 ag counter inactive
CC1Cc2ccccc2N1C(=O)C1CCCN(S(=O)(=O)c2cccc3nsnc23)C1 (configuration not stated)	none
CCOCCCNC(=O)CCCn1nc(C)n2c(cc3sccc32)c1=O	none
C[N+](C)(C)C/C=C1/COCO1	M1 agonist 49, M1 antag -13 | M1 ag confirm 437 | M4 ag counter 178
COc1cc2c(C#N)c(N3CCN(c4ccccc4OC)CC3)nc(N)c2c(N)n1	M1 agonist 3.4 | M1 ag confirm -27 | M4 ag counter inactive
Cc1onc(-c2c(F)cccc2Cl)c1C(=O)N1CCN(S(C)(=O)=O)CC1	none
Nc1nnc(N2CCc3ccccc32)s1	M1 agonist 3.4 | M1 ag confirm inconclusive | M4 ag counter -72
CC1(C)Cc2nc3sc4c(N(CCO)CCO)ncnc4c3cc2CO1	M1 agonist 2.8 | M1 ag confirm inconclusive | M4 ag counter inactive
COc1ccc(CNC2CC(=O)N(C)C2=O)cc1 (configuration not stated)	M1 agonist 3.4 | M1 ag confirm inactive | M4 ag counter inactive
CCOC(=O)C1(CC)NC(c2cccc(F)c2)C2C(=O)N(CC)C(=O)C21 (configuration not stated)	none
Cc1cc(C)c(C#N)c(N2CCN(CCOc3ccc(Cl)cc3)CC2)n1	none
COc1ccc(S(=O)(=O)N(Cc2cc3ccc(OC)cc3[nH]c2=O)CC2COCCO2)cc1 (configuration not stated)	M1 agonist 4.9 | M1 ag confirm inactive | M4 ag counter inconclusive
COc1cccc(CNC(=O)C2CCN(S(=O)(=O)N3CC(C)CC(C)C3)CC2)c1 (configuration not stated)	none
COC(=O)C1=C(C)NC(=O)CC1c1cccc(Cl)c1Cl (configuration not stated)	M1 agonist 3.8 | M1 ag confirm inconclusive | M4 ag counter inactive
CCCc1nc(SCC(=O)N2CCC(Cc3ccccc3)CC2)c2c(=O)n(C)c(=O)n(C)c2n1	M1 agonist 4 | M1 ag confirm inactive | M4 ag counter inactive
O=c1c2[nH]c3ccccc3c2ncn1CCCn1ccnc1	none
O=C(Oc1ccccc1C(=O)Oc1ccccc1)c1ccco1	none
O=C(Nc1cnc2ccccc2c1)c1cccc(-n2cnnn2)c1	M1 agonist 4.4 | M1 ag confirm inconclusive | M4 ag counter inactive
CC(C)Cn1c2c(c(O)c(C(=O)Nc3ccc(F)cc3)c1=O)CCCC2	M1 agonist 3 | M1 ag confirm inconclusive | M4 ag counter inactive
C=CCn1c(SCC(N)=O)nnc1-c1ccccc1O	none
COc1cc(NC(=O)c2ccco2)c(OC)cc1NC(=O)CSc1nnc(-c2cccs2)n1C	M1 agonist 6.2 | M1 ag confirm -32 | M4 ag counter inconclusive
NC(=O)C1(N2CCCCC2)CCN(C(=O)CCCn2c(=O)[nH]c3ccsc3c2=O)CC1	none
N#CCCCSc1nnc(-c2ccc(Cl)cc2)n1-c1ccccc1	none
COc1cccc(-c2nn3c(-c4cccc(C)c4)nnc3s2)c1	M1 agonist 24 | M1 ag confirm inconclusive | M4 ag counter inactive
O=C(CS(=O)(=O)Cc1ccccc1)N1CCc2ccccc21	M1 agonist 23 | M1 ag confirm inactive | M4 ag counter inactive
COc1cccc(C2=CC(c3ccc(N(C)C)cc3)n3ncnc3N2)c1 (configuration not stated)	M1 agonist 2.2 | M1 ag confirm inactive | M4 ag counter inactive
CCOC(=O)/C(C#N)=C1\Nc2ccccc2N=C1N(CC(C)C)CC(C)C	M1 agonist 8.1 | M1 ag confirm inconclusive | M4 ag counter inactive
CCCCOC(=O)C1=C(C)NC2=C(C(=O)CCC2)C1c1cc(OC)ccc1OC (configuration not stated)	none
COc1ccc(CCNC(=O)c2ccn[nH]2)cc1OC	none
C=CCn1cnc2c(c1=O)c1nc3ccccc3nc1n2/N=C/c1cc(OC)c(OC)c(OC)c1	M1 agonist 11, M1 antag -2.2 | M1 ag confirm -33 | M4 ag counter inactive
CC(C)(C)C(=O)NC1(C(F)(F)F)C(=O)Nc2c1c(=O)[nH]c(=O)n2Cc1ccco1 (configuration not stated)	none
CC1CCN(c2nc3ccccc3nc2C(C#N)C(=O)NC2CCCCC2)CC1 (configuration not stated)	M1 agonist 8.8 | M1 ag confirm 105 | M4 ag counter inactive
CCn1c(O)c(C=NCCN2CCOCC2)sc1=S	none

High-throughput results as filed in PubChem BioAssay.
